Assay outcomes (PubChem)
SMN2 splice up = SMN2 splice variant enhancement. HEK293 SMN2-luciferase splicing reporter, luminescence, 30-36 h. Potency, µM (titrated, usually from 46.1 µM), hits mostly activators. 210,000 compounds, 2.8% hits; also: nearly all actives have a fitted effect of over 55% in size
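HEK293 cells carry an SMN2 minigene-luciferase reporter in which exon 7 inclusion puts luciferase in frame. Cells were seeded at 2000 cells/well, attached for 10-12 hours, then exposed to compounds for 30-36 hours at 37C before ONE-Glo luminescence.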
ELG1 genotox = induces genotoxicity in HEK293T cells with luciferase-tagged ELG1. HEK293T ELG1-luciferase reporter, luminescence, 16 h. 330,000 compounds, 1.3% hits. AID 504466. Potency, µM (series often up to 46 µM), usual class: activators; also: nearly all actives have a fitted effect of over 60% in size
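Luminescence read-out: rising ELG1-luciferase signal, reflecting elevated ELG1 protein under genetic stress, flags genotoxic compounds. Cells were treated for 16 hr at 37 °C before ONE-Glo detection.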
ELG1 DNA repair = ELG1-dependent DNA repair inhibition; 330,000 compounds, 2.3% hits; AID 504467; HEK293T ELG1-luciferase reporter, luminescence, 16 h; DNA damage induced by 5-fluorouridine; Potency, µM (titrated, usually from 46.1 µM), actives largely listed as inhibitors; also: nearly all actives have a fitted effect of over 55% in size
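Overnight (16 hr) co-exposure of 2,000 cells/well to 5-fluorouridine and compound at 37 °C preceded detection. Luciferase was quantified via ONE-Glo luminescence; loss of signal denotes inhibition.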
FLuc modulator = counter-screen for miR-21 project: firefly luciferase inhibitors or activators | P08659 | Potency, µM (series often up to 57.5 µM), most hits filed as inhibitors | 360,000 compounds, 6.9% hits | purified FLuc, Km substrates, luminescence inhibition; also: nearly all actives have a fitted effect of over 55% in size
Target sequence (P08659 whole entry, looked up): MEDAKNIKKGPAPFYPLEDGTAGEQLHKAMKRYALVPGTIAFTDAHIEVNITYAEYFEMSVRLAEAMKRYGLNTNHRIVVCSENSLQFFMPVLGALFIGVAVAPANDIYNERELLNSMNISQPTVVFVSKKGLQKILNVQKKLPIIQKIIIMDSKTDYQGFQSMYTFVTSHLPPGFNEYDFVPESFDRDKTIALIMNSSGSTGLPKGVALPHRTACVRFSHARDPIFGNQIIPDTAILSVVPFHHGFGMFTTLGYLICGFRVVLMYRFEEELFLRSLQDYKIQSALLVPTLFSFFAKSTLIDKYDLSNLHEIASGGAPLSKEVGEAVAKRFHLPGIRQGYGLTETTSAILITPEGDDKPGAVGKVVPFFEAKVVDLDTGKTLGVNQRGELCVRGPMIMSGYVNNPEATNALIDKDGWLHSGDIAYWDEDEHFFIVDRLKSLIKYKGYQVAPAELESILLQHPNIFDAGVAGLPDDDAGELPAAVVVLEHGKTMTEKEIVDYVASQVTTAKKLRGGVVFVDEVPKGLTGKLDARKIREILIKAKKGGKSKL
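Biochemical qHTS of compounds, final roughly 60 µM downward over six points, against 10 nM purified firefly luciferase using Km concentrations of substrates (10 uM D-luciferin, 10 uM ATP) in Tris acetate pH 7.5 buffer; luminescence output.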
NPC1 prom act = activators of NPC1 promoter; Huh7 NPC1 promoter luciferase reporter, 24 h; Potency, µM (titrated, usually from 9.22 µM), hits mostly activators; 320,000 compounds, 2.4% hits; AID 485313; also: nearly all actives have a fitted effect of over 60% in size
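NPC1 promoter–luciferase Huh7 cells; 24 h compound; luminescence.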
Rab9 promoter act = activators of Rab9 promoter. 320,000 compounds, 2.8% hits. Potency, µM (titrated, usually from 9.22 µM), actives largely listed as activators. AID 485297. Huh7 Rab9 promoter-luciferase reporter, luminescence, 24 h; also: nearly all actives have a fitted effect of over 60% in size
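Luminescence from Amplite-detected luciferase (10 minutes, ambient) reports Rab9 promoter activation. Before that, stable Rab9-luciferase Huh7 cells (1500/well, reduced-serum OP-MEM I plus 10% FBS) were exposed to compound for 24 hours at 37C.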
A number is an active result; – = inactive; ? = inconclusive; · = not tested or not shown. Compounds with a hit are over-represented: about 9.2% of the library has one in this group of screens. Calls follow the shape of the dose curve; as a rule, active = well fitted curve in the direction sought with a large enough effect; inconclusive = small, poorly fitted or top-dose-only effect, or another doubt; inactive = no such curve, though single readings can be large; an effect the other way counts as inactive or inconclusive.

SMILES	SMN2 splice up	ELG1 genotox	ELG1 DNA repair	FLuc modulator	NPC1 prom act	Rab9 promoter act
N/C(=N\OC(=O)C12CC3CC(CC(C3)C1)C2)c1ccccn1	–	?	?	7.6µM	–	–
COc1ccccc1OCc1ccc(C(=O)NCc2cccnc2)o1	–	–	–	–	–	–
COc1ccc(C(=O)Nc2ccc3ccccc3n2)c(OC)c1OC	·	0.326µM	?	0.213µM	?	?
NC(=O)C1CCN(CC(=O)Nc2ccc(S(=O)(=O)N3CCOCC3)cc2)CC1	·	–	–	–	–	–
CNC(=O)NC(=O)C(C)OC(=O)c1c2c(nc3ccccc13)/C(=C/c1cccs1)CC2 (stereo not given)	?	–	9.2µM	6µM	–	–
CCCn1c(N)c(C(=O)CSc2nnc(Cc3ccccc3)o2)c(=O)n(C)c1=O	–	–	5.8µM	–	–	–
COc1ccc(C(=O)Oc2ccc(C(C)=O)cc2)c(OC)c1	–	–	?	12µM	–	–
CCOc1ccccc1NC(=O)C1CCCCN1S(=O)(=O)c1ccccc1 (stereo not given)	·	–	21µM	·	–	–
O=C(Nc1ccccc1N1CCOCC1)c1ccc2ccccc2n1	–	–	–	7.6µM	–	–
Cc1ccc(O)c(C(=O)/C=C/c2ccc3c(c2)OCCO3)c1	–	–	–	24µM	–	?
COC(=O)c1ccc(C2OCC(C)(C)CO2)cc1	?	–	?	26.9µM	?	?
NS(=O)(=O)c1ccc(CNC(=O)c2cc(-c3ccccc3)nc3ccccc23)cc1	·	–	–	?	–	–
Cc1ccc(CN2CCSc3ccc(C(=O)Nc4cc(C)cc(C)c4)cc32)cc1	–	·	·	–	·	·
CC(=O)c1cccc(NC(=O)CSc2ccc(-c3sc(C)nc3C)nn2)c1	·	–	23.1µM	13.5µM	–	–
O=C(Nc1ccc(O)c(C(=O)O)c1)c1cccc(NC(=O)c2ccco2)c1	·	–	–	10.7µM	–	–
C=CCOc1ccc(/C=N/Nc2ccccn2)cc1OC	11µM	?	?	5.4µM	3.5µM	?
Cc1ccc2nc(NC(=O)CN3C(=O)NC4(CCCCC4)C3=O)sc2c1	·	–	?	5.36µM	–	–
C#CCN(CC=C)C(=O)CCc1nnc(COc2ccccc2)o1	–	?	?	?	–	–
O=c1oc2ccccc2c2oc3cc(O)c(O)cc3c12	–	?	?	21µM	–	–
COc1ccc2nc(/C=N/NC(=O)CCNC(=O)OC(C)(C)C)ccc2c1	·	–	?	13µM	?	?
Cc1nc(-c2cc(C#N)c(Sc3ccc(Cl)cc3Cl)nc2C)cs1	·	–	–	–	–	–
Cc1ccc(S(=O)(=O)NC(C)(C)C)cc1C(=O)OCC(=O)N1CCCC1=O	·	–	–	–	–	–
CC(C)(C)C(=O)Nc1ccc(N2CCN(c3ccc(C(F)(F)F)cn3)CC2)nc1	·	–	9.2µM	–	–	–
Cc1ccc(NC(=O)c2ccc3c(c2)N(CC(=O)N2CCCCC2)C(=O)C(C)(C)O3)cc1	–	–	13µM	–	–	–
COc1ccccc1S(=O)(=O)Cc1ccc(C(=O)N2CCN(c3ccccc3)CC2)o1	–	–	21µM	–	–	–
SMILES	SMN2 splice up	ELG1 genotox	ELG1 DNA repair	FLuc modulator	NPC1 prom act	Rab9 promoter act
CCOC(=O)[C@H]1[C@H]2COc3ccccc3[C@@H]2N2C(=O)c3ccccc3NC(=O)[C@@]12C	·	–	–	–	–	–
CC(C)(C)OC(=O)N[C@@H](Cc1ccccc1)C(=O)N[C@@H](CO)[C@H](O)[C@@H]1C[C@@H]1C(=O)NC1CCCCC1	·	–	–	·	·	·
COc1ccc(NC(=O)N2CCCC2C(=O)NCc2ccc(C)cc2)cc1 (stereo not given)	–	–	–	–	–	–
N#C/C(=C\c1ccc(N2CCOCC2)o1)C(=O)NCCc1ccccc1	–	–	–	27µM	–	–
COc1cc(NC(=O)NCCn2nnc3cc(S(=O)(=O)N(C)C)ccc32)cc(OC)c1	·	·	·	–	·	·
COc1ccc(NC(=S)N2CCCCC2c2cccnc2)cc1 (stereo not given)	·	–	–	17µM	–	–
COCc1ccc(C(=O)N2CCCC(C(=O)c3ccc(SC)cc3)C2)o1 (stereo not given)	·	–	–	–	–	–
Cc1ccc(-n2nc(C)c3c(C)c(CCC(=O)NCc4ccco4)c(C)nc32)cc1	–	–	23.1µM	–	–	–
CCc1onc(C)c1C(=O)O	–	–	–	–	–	–
O=C(CSc1ncc(-c2ccccc2)n1CC1CCCO1)N1CCCCC1 (stereo not given)	–	–	–	–	–	–
CC(C)[C@H](NC(=O)Nc1ccc(Oc2ccccc2)cc1)C(=O)O	–	–	–	24µM	–	–
O=C(COc1ccc(Br)cc1)NCCN1CCCC1	·	–	?	–	–	–
N=c1ccn(Cc2ccc(Cl)cc2)cc1	–	–	5.17µM	–	–	–
COc1ccc(NC(=O)CN(C)C(=O)c2ccccc2Sc2ncnc3sc(C)c(C)c23)cc1	·	–	16µM	–	–	–
CSc1cccc(NC(=O)/C=C/c2cccc(Cl)c2)c1	14µM	–	?	8.5µM	?	3.2µM
Cc1ccc(NC(=O)c2ccoc2C)cc1C	16µM	?	?	?	?	2.8µM
Cc1cc(NC(=O)c2cc(-c3cccc(Cl)c3)on2)n(-c2ccccc2)n1	–	·	·	–	·	·
COc1ccc(Cn2ccc3nc(C)c(C(=O)Nc4cc(OC)c(OC)c(OC)c4)cc3c2=O)cc1	·	·	·	–	·	·
COc1cccc(NC(=O)C2(S(=O)(=O)c3ccc(Cl)cc3)CC2)c1	·	–	–	–	–	–
Cc1cc(C)cc(NC(=O)C(=O)NCCCN2CCCC2=O)c1	·	13µM	?	?	?	?
O=C1CC(c2ccc3ccccc3c2)NN1 (stereo not given)	·	–	–	–	–	–
COc1ccccc1NC(=O)C(=O)NCCCN1CCCC1=O	·	–	?	–	–	–
Cc1ccccc1C(=O)N1CCN(c2ccc(NC(=O)c3ccco3)cc2)CC1	·	–	–	–	–	–
CCCCn1c(N)c(N(CC(C)C)C(=O)c2ccc([N+](=O)[O-])o2)c(=O)[nH]c1=O	·	–	–	–	–	–
COCCNC(=O)/C(C#N)=C/c1ccc2c(c1)OCO2	·	–	?	?	–	–
Cc1c(CCC(=O)N[C@@H](C)C(=O)O)c(=O)oc2cc3oc4c(c3cc12)CCCC4	·	–	?	11µM	–	–
